# Test results published in the supplement of paper PMC9694430.
# What was measured:
# Assay in all cases: thermal shift delta Tm vs DMSO control; higher = stronger stabilization (binding)
# Details in all cases: 12.5 µM; protein concentration 2 µM
# LOC_OS01G01410-cb001 = test system: LOC_OS01G01410-cb001
# Method in brief: (§1)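 Thermal shift values come from differential scanning fluorimetry on purified rice kinase domains made in E. coli, with melting temperatures obtained from Boltzmann fits. Samples of 19.5 μl held 2 μM kinase, 100 mM potassium phosphate pH 7.5, 150 mM NaCl, 10% glycerol, 5 × SYPRO Orange and compound in DMSO, and were heated from 25°C to 95°C at 0.05°C/s. Each shift is a triplicate mean relative to the DMSO-only protein sample.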
# LOC_OS01G02750-cb003 = test system: LOC_OS01G02750-cb003
# Method in brief: as §1
# LOC_OS01G10900-cb004 = test system: LOC_OS01G10900-cb004
# Method in brief: as §1
# LOC_OS01G13800-cb001 = test system: LOC_OS01G13800-cb001
# Method in brief: as §1
# LOC_OS01G14860-cb001 = test system: LOC_OS01G14860-cb001
# Method in brief: as §1
# LOC_OS01G21960-cb002 = test system: LOC_OS01G21960-cb002
# Method in brief: as §1
# LOC_OS01G39600-cb002 = test system: LOC_OS01G39600-cb002
# Method in brief: as §1
# LOC_OS01G48390-cb002 = test system: LOC_OS01G48390-cb002
# Method in brief: as §1
# LOC_OS01G51400-cb002 = test system: LOC_OS01G51400-cb002
# Method in brief: as §1
# LOC_OS01G52050-cb004 = test system: T1, LOC_OS01G52050-cb004
# T1 sequence (whole entry): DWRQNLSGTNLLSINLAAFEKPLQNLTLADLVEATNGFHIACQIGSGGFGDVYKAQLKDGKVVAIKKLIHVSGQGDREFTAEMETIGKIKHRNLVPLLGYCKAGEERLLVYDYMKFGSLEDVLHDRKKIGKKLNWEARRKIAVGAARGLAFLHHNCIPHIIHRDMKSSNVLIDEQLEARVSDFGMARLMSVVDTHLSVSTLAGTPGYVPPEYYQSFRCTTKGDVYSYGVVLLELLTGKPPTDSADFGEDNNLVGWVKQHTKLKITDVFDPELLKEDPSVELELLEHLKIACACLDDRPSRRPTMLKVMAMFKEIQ
# Method in brief: as §1
# LOC_OS01G57100-cb003 = test system: LOC_OS01G57100-cb003
# Method in brief: as §1
# LOC_OS01G60330-cb001 = test system: LOC_OS01G60330-cb001
# Method in brief: as §1
# LOC_OS01G60700-cb002 = test system: LOC_OS01G60700-cb002
# Method in brief: as §1
# LOC_OS01G63280-cb003 = test system: LOC_OS01G63280-cb003
# Method in brief: as §1
# LOC_OS01G67340-cb003 = test system: LOC_OS01G67340-cb003
# Method in brief: as §1
# LOC_OS01G70970-cb002 = test system: LOC_OS01G70970-cb002
# Method in brief: as §1
# LOC_OS02G07810-cb001 = test system: LOC_OS02G07810-cb001
# Method in brief: as §1
# LOC_OS02G08530-cb003 = test system: LOC_OS02G08530-cb003
# Method in brief: as §1
# LOC_OS02G14120-cb001 = test system: LOC_OS02G14120-cb001
# Method in brief: as §1
# LOC_OS02G17970-cb001 = test system: LOC_OS02G17970-cb001
# Method in brief: as §1
# 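Also: purified Escherichia coli-expressed rice kinase domain construct.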
Structure (SMILES),thermal shift delta Tm (LOC_OS01G01410-cb001) [°C],thermal shift delta Tm (LOC_OS01G02750-cb003) [°C],thermal shift delta Tm (LOC_OS01G10900-cb004) [°C],thermal shift delta Tm (LOC_OS01G13800-cb001) [°C],thermal shift delta Tm (LOC_OS01G14860-cb001) [°C],thermal shift delta Tm (LOC_OS01G21960-cb002) [°C],thermal shift delta Tm (LOC_OS01G39600-cb002) [°C],thermal shift delta Tm (LOC_OS01G48390-cb002) [°C],thermal shift delta Tm (LOC_OS01G51400-cb002) [°C],thermal shift delta Tm (LOC_OS01G52050-cb004) [°C],thermal shift delta Tm (LOC_OS01G57100-cb003) [°C],thermal shift delta Tm (LOC_OS01G60330-cb001) [°C],thermal shift delta Tm (LOC_OS01G60700-cb002) [°C],thermal shift delta Tm (LOC_OS01G63280-cb003) [°C],thermal shift delta Tm (LOC_OS01G67340-cb003) [°C],thermal shift delta Tm (LOC_OS01G70970-cb002) [°C],thermal shift delta Tm (LOC_OS02G07810-cb001) [°C],thermal shift delta Tm (LOC_OS02G08530-cb003) [°C],thermal shift delta Tm (LOC_OS02G14120-cb001) [°C],thermal shift delta Tm (LOC_OS02G17970-cb001) [°C]
CONC(=O)c1ccccc1Nc1cc(Nc2cc(C)nn2C(C)C)ncc1Cl,0.19,1.48,0.57,-0.17,0.66,0.75,4.21,1.49,0.4,3.96,0.63,0.07,0.19,0.5,0.98,1.15,-0.17,1.79,3.22,0.4
Cc1ccc(NC(=O)c2ccc(CN3CC[C@H](N(C)C)C3)c(C(F)(F)F)c2)cc1Nc1nccc(-c2cncnc2)n1 [Bafetinib (INNO-406)],0.65,0.59,0.73,0.04,0.5,0.66,-0.18,1.17,0.46,0.61,1.86,0.46,1.32,0.68,0.51,0.51,0.39,1.13,0.81,0.5
CN(C)S(=O)(=O)c1ccc2c(c1)/C(=C/c1cc3c([nH]1)CCCC3)C(=O)N2,0,6.57,2.65,1.7,1.95,3.86,3.22,2.42,3.07,13,6.51,10.9,1.5,7.86,11.3,5.65,1.5,5.64,13,1.69
CC1(C)C=Cc2c(ccc3c2OC[C@@H](c2ccc(O)cc2O)C3)O1 [Glabridin],0.95,3.18,2.07,0.08,1.32,1.14,2.12,1.81,1.35,4.83,0.87,2.93,-0.87,3.61,0.86,1.29,-0.38,0.24,0.34,0.51
CC1=C(C(=O)Nc2ccc3[nH]ncc3c2)C(c2ccc(F)cc2)NC(=O)N1 (stereo not given),0.44,1.19,0.21,0.88,0.96,0.9,0.5,0.28,0.23,4.76,2.16,0.38,0.62,0.82,0.41,0.4,-0.36,0.77,2.32,0.88
"COc1cc(F)c(F)c(Nc2ccc(I)cc2F)c1NS(=O)(=O)C1(C[C@H](O)CO)CC1 [Refametinib (RDEA119, Bay 86-9766)]",1.35,-1.27,0.47,0.32,0.61,0.52,-0.03,0.23,0.02,1.46,0.45,1.69,0.96,0.75,-0.44,0.49,0.84,0.79,1.54,1.26
